{
  "source": "PubChem BioAssay AID449739",
  "about": "(Vanderbilt High Throughput Screening Facility, 2010)",
  "note": "Out of some 100,000 compounds screened, about 4,200 (4.2%) were called active.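 The calls were made as follows: active = single-dose well whose peak fluorescence ratio is a statistical outlier from its plate by either plate-standardised score or position-corrected B-score; inactive = the rest.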 The sample as a whole holds a higher share of actives than the screen did.",
  "data": [
    {"target": "Voltage-dependent T-type calcium channel subunit alpha-1H (Homo sapiens) (UniProt O95180)", "sequence (O95180 whole entry, looked up)": "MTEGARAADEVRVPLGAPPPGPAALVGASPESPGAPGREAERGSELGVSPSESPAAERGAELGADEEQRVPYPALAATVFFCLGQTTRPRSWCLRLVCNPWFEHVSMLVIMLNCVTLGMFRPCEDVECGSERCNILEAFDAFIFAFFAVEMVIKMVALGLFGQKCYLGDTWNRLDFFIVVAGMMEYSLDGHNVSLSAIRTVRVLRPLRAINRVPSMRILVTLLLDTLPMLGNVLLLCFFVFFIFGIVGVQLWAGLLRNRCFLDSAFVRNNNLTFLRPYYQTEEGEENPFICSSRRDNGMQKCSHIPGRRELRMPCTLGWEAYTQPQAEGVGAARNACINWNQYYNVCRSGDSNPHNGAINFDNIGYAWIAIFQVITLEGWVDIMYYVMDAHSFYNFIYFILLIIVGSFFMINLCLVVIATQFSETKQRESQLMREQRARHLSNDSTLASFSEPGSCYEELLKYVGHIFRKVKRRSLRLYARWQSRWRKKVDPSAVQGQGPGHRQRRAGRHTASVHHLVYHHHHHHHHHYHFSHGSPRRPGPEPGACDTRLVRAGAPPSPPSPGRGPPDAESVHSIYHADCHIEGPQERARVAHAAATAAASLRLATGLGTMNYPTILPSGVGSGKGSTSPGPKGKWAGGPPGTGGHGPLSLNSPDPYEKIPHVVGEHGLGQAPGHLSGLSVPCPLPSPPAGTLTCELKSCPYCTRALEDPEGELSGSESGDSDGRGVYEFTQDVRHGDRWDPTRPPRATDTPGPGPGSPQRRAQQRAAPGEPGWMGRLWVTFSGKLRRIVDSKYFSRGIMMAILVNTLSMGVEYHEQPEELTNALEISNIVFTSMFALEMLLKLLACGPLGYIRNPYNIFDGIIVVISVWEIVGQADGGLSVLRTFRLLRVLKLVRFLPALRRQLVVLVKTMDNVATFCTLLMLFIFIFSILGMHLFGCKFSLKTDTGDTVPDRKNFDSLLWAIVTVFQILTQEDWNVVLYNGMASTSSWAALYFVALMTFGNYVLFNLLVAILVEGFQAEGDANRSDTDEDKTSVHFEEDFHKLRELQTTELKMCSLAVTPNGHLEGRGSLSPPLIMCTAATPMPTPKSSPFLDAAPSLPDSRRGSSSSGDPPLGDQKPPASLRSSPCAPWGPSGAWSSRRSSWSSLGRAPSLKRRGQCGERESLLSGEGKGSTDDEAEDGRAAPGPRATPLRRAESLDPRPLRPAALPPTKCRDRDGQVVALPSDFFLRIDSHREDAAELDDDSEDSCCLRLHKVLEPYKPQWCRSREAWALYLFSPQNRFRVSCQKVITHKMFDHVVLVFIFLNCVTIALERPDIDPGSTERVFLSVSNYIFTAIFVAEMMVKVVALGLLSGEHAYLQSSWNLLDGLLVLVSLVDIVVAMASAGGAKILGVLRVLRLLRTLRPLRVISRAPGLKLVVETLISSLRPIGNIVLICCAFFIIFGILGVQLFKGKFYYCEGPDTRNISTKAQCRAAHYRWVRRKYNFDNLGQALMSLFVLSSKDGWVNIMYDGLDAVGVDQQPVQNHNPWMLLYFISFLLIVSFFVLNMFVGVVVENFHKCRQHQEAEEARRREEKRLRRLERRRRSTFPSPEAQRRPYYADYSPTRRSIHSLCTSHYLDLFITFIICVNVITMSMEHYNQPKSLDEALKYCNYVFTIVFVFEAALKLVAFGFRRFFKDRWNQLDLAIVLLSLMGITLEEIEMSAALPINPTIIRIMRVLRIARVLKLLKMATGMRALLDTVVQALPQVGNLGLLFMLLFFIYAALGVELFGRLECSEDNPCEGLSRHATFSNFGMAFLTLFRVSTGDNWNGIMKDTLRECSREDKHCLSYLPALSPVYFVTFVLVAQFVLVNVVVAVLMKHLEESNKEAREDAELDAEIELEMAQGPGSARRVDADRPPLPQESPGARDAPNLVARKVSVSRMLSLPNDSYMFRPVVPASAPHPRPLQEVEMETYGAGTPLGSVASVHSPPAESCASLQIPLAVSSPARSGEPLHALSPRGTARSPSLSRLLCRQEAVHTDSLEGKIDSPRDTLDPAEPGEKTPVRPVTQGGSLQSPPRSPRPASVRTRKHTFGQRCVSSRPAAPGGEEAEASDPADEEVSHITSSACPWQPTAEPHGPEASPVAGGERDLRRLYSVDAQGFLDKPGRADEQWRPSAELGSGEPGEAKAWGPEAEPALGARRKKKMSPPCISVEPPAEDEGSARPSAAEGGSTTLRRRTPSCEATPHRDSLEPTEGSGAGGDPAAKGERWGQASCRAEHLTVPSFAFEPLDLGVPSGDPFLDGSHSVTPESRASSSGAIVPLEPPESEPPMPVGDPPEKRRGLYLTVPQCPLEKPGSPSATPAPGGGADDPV", "assay": "Cav3.2 calcium influx blockers – cell-based, Fluo-4 calcium fluorescence, FDSS, MLSMR library, primary screen (AID 449739)", "details": "Cav3.2-expressing cells, at 10 µM, active compounds read low", "values": [
      {"smiles": "O=C(CSc1nnc(-c2cccnc2)n1Cc1ccco1)c1ccc(Cl)cc1", "B-score": "0.695 (inactive)"},
      {"smiles": "CCn1nc(C)c(NC(=O)/C=C/c2ccc(OC)c(COc3ccc(Br)cc3)c2)c1C", "B-score": "-3.94 (active)"},
      {"smiles": "Cc1cnc(NC(=O)CSc2c(Cl)cccc2Cl)s1", "B-score": "-0.466 (inactive)"},
      {"smiles": "COc1ccc(CCNC(=O)c2ccco2)cc1", "B-score": "0.807 (inactive)"},
      {"smiles": "NC(=O)CSc1c[nH]c2ccccc12", "B-score": "0.666 (inactive)"},
      {"smiles": "Cc1cccc(C(=O)Nc2ccc(C(=O)/C=C/c3cccs3)cc2)c1", "B-score": "-1.78 (inactive)"},
      {"smiles": "Cc1[nH]c2ccccc2c1C(=O)COC(=O)C(C)C", "B-score": "0.085 (inactive)"},
      {"smiles": "O=C(CN1CCCCCC1)N1c2ccccc2Sc2ccc(C(F)(F)F)cc21", "B-score": "-4.47 (active)"},
      {"smiles": "Cc1ccc(-n2c(SCC(=O)Nc3ccc4c(c3)OCO4)nnc2-c2ccoc2C)cc1", "B-score": "-0.45 (inactive)"},
      {"smiles": "Cc1ccc(C(=O)N/C(=C/C=C/c2ccccc2)C(=O)NCc2ccco2)cc1", "B-score": "-4.77 (active)"},
      {"smiles": "NC(=O)N1CCCC1C(=O)Nc1ccc(Cl)c(Cl)c1", "note": "(stereo unspecified)", "B-score": "-0.377 (inactive)"},
      {"smiles": "COC(C[C@@H]1O[C@@H]1C(=O)[C@H](C)OCc1ccccc1)OC", "B-score": "-0.00689 (inactive)"},
      {"smiles": "O=C(Cn1c(=O)sc2ccccc21)Nc1ccc2c(c1)OCCO2", "B-score": "0.666 (inactive)"},
      {"smiles": "Cc1nc(-c2ccc(Cl)cc2)sc1C1(C)CC(c2ccc(Br)cc2)=NO1", "note": "(stereo unspecified)", "B-score": "-0.405 (inactive)"},
      {"smiles": "CN(C)c1ccc(NC(=S)N(CCc2ccccc2)C2CC(=O)N(c3c(Cl)cccc3Cl)C2=O)cc1", "note": "(stereo unspecified)", "B-score": "-7.09 (active)"},
      {"smiles": "C=CCn1c(Cn2nnc3ccccc32)nnc1SCC(=O)N/N=C/c1cc(Br)cc(OC)c1O", "B-score": "0.722 (inactive)"},
      {"smiles": "C/C=C(\\C)C(=O)NCCN1C2=NC[C@H](Cc3ccc(O)cc3)N2C[C@@H]1Cc1ccc(OC)cc1", "B-score": "-0.0234 (inactive)"},
      {"smiles": "Cn1ccnc1-c1nnn(-c2ccc(F)cc2)n1", "B-score": "-0.241 (inactive)"},
      {"smiles": "COC(=O)c1ccc(Sc2ccc(F)cc2)c(N)c1", "B-score": "-2.9 (inactive)"},
      {"smiles": "O=C(CNC(=O)Cc1ccccc1)NCC(=O)OCC(=O)c1ccccc1Cl", "B-score": "0.107 (inactive)"},
      {"smiles": "CCCC(=O)NC(Nc1ccccc1OC)C(Cl)(Cl)Cl", "note": "(stereo unspecified)", "B-score": "0.143 (inactive)"},
      {"smiles": "Cc1ccc(Cn2c(NC(=O)c3ccco3)nc3ccccc32)cc1", "B-score": "1.58 (inactive)"},
      {"smiles": "CS(=O)(=O)N(CC(=O)Nc1ccc(Cl)c(Cl)c1)C1CCCCC1", "B-score": "-4.14 (active)"},
      {"smiles": "CCCC(=O)Nc1nc2ccc(NC(=O)c3cccnc3)cc2s1", "B-score": "-0.392 (inactive)"},
      {"smiles": "O=C(c1cccs1)N1CCN(Cc2ccc3c(c2)OCO3)CC1", "B-score": "0.274 (inactive)"},
      {"smiles": "C(=N/N1CCN(c2ccccc2)CC1)/c1cccs1", "B-score": "0.219 (inactive)"}
    ]}
  ]
}
